The list is not random: actives were taken first. Their share in the collection is about 21%.
Pf growth 48h = inhibits P. falciparum growth in the first generation, 48 h | P. falciparum luciferase growth in erythrocytes, 48 h | Potency, µM (doses to about 28.7 µM), inactives show at the highest dose activity change, negative = inhibition, actives largely listed as inhibitors | actives 5.9% (n = 310,000); note: potency is the fitted concentration of half-maximal effect; % is set by controls: 0 for no effect and ±100 for the full control effect
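Erythrocytes infected with P. falciparum carrying an integrated firefly luciferase reporter (2% hematocrit, 0.1% parasitemia final) were exposed to compounds in RPMI 1640 with 0.5% Albumax at 37 C, 5% CO2. Growth inhibition was scored as reduced luminescence.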
Sm TGR inh = S. mansoni TGR enzyme inhibition; Q962Y6; purified TGR, DTNB reduction, TNB absorbance 405 nm; Potency, µM (doses to about 114 µM), inactives show top-dose activity change, negative = inhibition, usual class: inhibitors; actives 3% (n = 360,000); AID 485364; note: potency is the fitted concentration of half-maximal effect; % is set by controls: 0 for no effect and ±100 for the full control effect; nearly all actives have a fitted effect of over 60% in size
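TGR 20 nM + NADPH 100 uM (dispensed conc.), cpd preinc 15 min RT; start with NADPH (500 uM addition) then DTNB (15 mM addition). Kinetic TNB absorbance, 405 nm filter. Four-parameter Hill fit across titration.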
Shiga inhibitor = Shiga toxin inhibition; Vero cells, Shiga toxin protein synthesis inhibition reporter; inhibition, % at 38.7 µM; actives 9.2% (n = 290,000); AID 2315; in the data active = inhibition mostly above about 28%, no sharp cut-off; inactive = mostly below about 43%; note: 0% is about no effect
Pf growth 96h = P. falciparum growth inhibition at 96 hour, primary screen for plastid delayed-death inhibitors | Potency, µM (top dose mostly 28.7 µM), for inactives: top-dose activity change, negative = inhibition, hits mostly inhibitors | actives 6.9% (n = 320,000) | P. falciparum luciferase reporter growth, 96 h; note: potency is the fitted concentration of half-maximal effect; % is set by controls: 0 for no effect and ±100 for the full control effect
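Erythrocytes infected with luciferase-expressing P. falciparum were dispensed at 2% hematocrit and 0.05% parasitemia (final), then incubated with compounds 96 hours at 37 C in 5% CO2. Luminescence after detection reagent addition reported growth.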
Cycloheximide cs = counter-screen hit for Shiga toxin inhibitors, cycloheximide; cell reporter, cycloheximide protein synthesis inhibition counterscreen; max response, %; actives 12% (n = 300,000); in the data active = max response mostly above about 13%, no sharp cut-off; inactive = mostly below about 14%; note: read at 38.3 µM for the half of the compounds with a filed dose; 0% is about no effect
NS1 inh = blocks influenza NS1 protein function; Potency, µM (series often up to 46.1 µM), without a hit: top-dose activity, positive = more growth; actives 0.4% (n = 270,000); calls by dose curve; note: potency is the fitted concentration of half-maximal effect; actives are rising curves; nearly all actives have a fitted effect of over 50% in size
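Recovery from NS1-induced slow growth read by OD600 in budding yeast switched to galactose assay medium (pH 6.0, -URA) at 1:100 dilution. Compound 23 nl per well; the matching strain lacking NS1 serves as control.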
* = called active by the depositor; [ ] = dose if it differs, or a comment. Unless noted, calls come from the whole dose curve; as a rule, active = well fitted curve in the direction sought with a large enough effect; inconclusive = small, poorly fitted or top-dose-only effect, or another doubt; inactive = no such curve, though single readings can be large; an effect the other way counts as inactive or inconclusive.

Screening CC(=O)c1cccc(NC(=O)Nc2c(C)nn(C)c2C)c1 returned Pf growth 48h 19.0%, Sm TGR inh 1.5%, Shiga inhibitor -4.3, Pf growth 96h -13.1%, Cycloheximide cs -3.5 and NS1 inh 3.6%.
For COc1ccccc1OCc1ccc(C(=O)c2ccccc2)cc1 the results were Pf growth 48h 11.4%, Sm TGR inh 0.1%, Pf growth 96h 45.0%, Cycloheximide cs 23.2* and NS1 inh -12.5%.
Screening O=C(Cc1ccc(-n2c(=O)[nH]c3ccccc3c2=O)cc1)N1CCN(c2ccccc2)CC1 returned Pf growth 48h 11.7µM*, Sm TGR inh -6.9%, Shiga inhibitor -7.5, Pf growth 96h 36.8%, Cycloheximide cs -0.7 and NS1 inh 5.8%.
Screening CCOc1ccc(CN(C)C(=O)c2cc3ccccc3o2)cc1OC returned Pf growth 48h -7.3%, Sm TGR inh 3.1%, Shiga inhibitor 20.8, Pf growth 96h inconclusive, Cycloheximide cs 4.4 and NS1 inh -16.7%.
COC(=O)c1ccc(Nc2cc(C)nc3ccc(C)cc23)cc1 was read as Pf growth 48h inconclusive, Sm TGR inh 9.9%, Shiga inhibitor -22.3, Pf growth 96h inconclusive, Cycloheximide cs -4.8 and NS1 inh -3.6%.
`COc1ccc(N=Nc2c(C)[nH][nH]c2=O)cc1` gave Pf growth 48h 96.2%, Sm TGR inh 8.0%, Shiga inhibitor 103.3*, Pf growth 96h inconclusive and Cycloheximide cs 34.6*.
`COc1cc2c(cc1OC)C1O[C@](CCCCN3C(=O)c4ccccc4C3=O)(C2)OC2=C1C(=O)c1ccccc1C2=O` gave Pf growth 48h inconclusive, Sm TGR inh 3.98µM*, Shiga inhibitor inactive, Pf growth 96h 0.338µM*, Cycloheximide cs -1.5 and NS1 inh 24.3%.
Cc1ccc2cc(CN(CCN3CCCC3)C(=O)Nc3ccccc3)c(=O)[nH]c2c1C was read as Pf growth 48h 10.4µM*, Sm TGR inh -4.0%, Shiga inhibitor -2.7, Pf growth 96h inconclusive, Cycloheximide cs -2.7 and NS1 inh -4.4%.
Screening CC(Cc1ccccn1)NC(=O)c1ccc(OC2CCN(Cc3ccccn3)CC2)cc1 (centres undefined) returned Pf growth 48h 38.4%, Sm TGR inh -20.2%, Shiga inhibitor 23.8*, Pf growth 96h 9.28µM*, Cycloheximide cs 38.2* and NS1 inh -0.2%.
Cc1ccc(C(=O)Nc2cc(Cl)ccc2OC(=O)c2ccc(C)cc2)cc1 was read as Pf growth 48h inconclusive, Sm TGR inh 1.8%, Shiga inhibitor 97.8*, Pf growth 96h 0.465µM*, Cycloheximide cs 35.7* and NS1 inh -23.8%.
For Cc1cccc(N2CCN(C(=O)c3nn(C)c4c3CS(=O)(=O)c3ccccc3-4)CC2C)c1 (centres undefined) the results were Pf growth 48h -13.6%, Sm TGR inh -3.9%, Shiga inhibitor 19.2, Pf growth 96h -22.8%, Cycloheximide cs -3.3 and NS1 inh -16.7%.
CC(C)c1ccc(C(=O)CC2(O)C(=O)N(CN3CCOCC3)c3ccccc32)cc1 (centres undefined) was read as Pf growth 48h 36.5%, Sm TGR inh -23.3%, Shiga inhibitor 64.2*, Pf growth 96h 11.7µM*, Cycloheximide cs 38.7* and NS1 inh -5.7%.
`Fc1cccc(Cc2noc(CN3CCCCC3CCc3ccccn3)n2)c1` (centres undefined) gave Pf growth 48h inconclusive, Sm TGR inh -0.5%, Shiga inhibitor -4.3, Pf growth 96h 13.2%, Cycloheximide cs -3.0 and NS1 inh -8.0%.
For COc1cc2c(cc1NS(=O)(=O)c1cccc(C#N)c1)n(C)c(=O)n2C the results were Sm TGR inh -10.5%.
CCOC(=O)c1ccccc1NC(=O)N1CCC(CN2CCOCC2)CC1 was read as Sm TGR inh -15.0%.
For Cc1ccc(Cl)c(NC(=O)Nc2csc3c2CCCC3)c1 the results were Sm TGR inh 9.3%.
For CCc1ccc(NC(=O)c2onc(C)c2Cl)cc1 the results were Sm TGR inh 0.0%, Shiga inhibitor 56.0*, Pf growth 96h 25.4%, Cycloheximide cs 58.6* and NS1 inh -19.4%.
C=CCCO[C@@H]1O[C@@H](C)[C@H](O)C[C@H]1O was read as Pf growth 48h 25.6%, Sm TGR inh -0.5% and Pf growth 96h 22.8%.

Source: PubChem BioAssay (National Center for Advancing Translational Sciences (NCATS))
